The values that follow come from PubChem BioAssay (NCATS).

Each structure is given as a SMILES string. “And” between values parts separate entries of the source, which are not always exact repeats. Equal values may be shown once. Values without a mark were called inactive. Inconclusive results are not listed. The source made the active and inactive calls. Unless noted, calls come from the whole dose curve; as a rule, active = well fitted curve in either direction with a large enough effect (not every such curve was filed as active); inconclusive = small, poorly fitted or top-dose-only effect, or another doubt; inactive = flat fitted curve, though single readings scatter.

The nature of experiment [1]: AP1 Signaling Pathway (AID 357).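 Note: ME-180 reporter cells stimulated with EGF at its EC50 level; % is set by controls: 0 for no effect and ±100 for the full control effect.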 The conditions noted are these: ME-180 AP-1-bla reporter, EGF-induced, beta-lactamase ratio, 5 h. Put shortly: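 Beta-lactamase reporter under AP-1 response element, ME-180 background. Stimulus: EC50 EGF. Compound exposure 5 h, 37 °C. Detection: CCF4, 2.5 h RT, 460/530 nm. Values: AC50 from titration.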
The target in experiment [2] is Cytochrome P450 1A2 (Homo sapiens) (UniProt P05177). Briefly: p450-cyp1a2 (AID 410; calls by dose curve; note: potency is the fitted concentration of half-maximal effect;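 for activity change, negative = inhibition: -100% = full effect of reference inhibitor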). The method in brief:
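Human CYP1A2 (20nM) demethylated Luciferin-ME at its Km (100uM) in 100mM KPO4. After 10 min compound preincubation, NADPH regeneration ran the reaction 60 min at room temperature. Luciferin was read by luminescence, normalized to 57 uM furafylline.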

A short description of experiment [3]: Cell Viability - BJ (AID 421; calls by dose curve;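 note: potency is the fitted concentration of half-maximal effect; cells exposed to compound for 40 hours at 37 °C before readout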). The following applies: BJ fibroblast viability, qHTS. The method in brief:
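Normal human BJ foreskin fibroblasts, 1500/well in complete medium, treated 40 hr at 37 °C. Cellular ATP by CellTiter-Glo luminescence; normalized to DMSO and 100 uM tamoxifen, AC50 from Hill fit.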
(In general: In qHTS, concentration-response curves come from the screen itself.)

Experiment [4] in a line: Cell Viability - Jurkat (AID 426;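 active = dose-dependent loss of cell ATP signal giving a full or clear fitted curve, ranked by lower potency value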; note: potency is the fitted concentration of half-maximal effect). The conditions noted are these: qHTS. The method in brief: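 Jurkat (clone E6-1, human T-cell leukemia) cells, 5000/well in complete medium, were exposed to compound for 40 hr at 37 °C. Viability was read as intracellular ATP by CellTiter-Glo luminescence; AC50 came from Hill fits of concentration-response data.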
Experiment [5] can be described thus: Cell Viability - Hek293 (AID 427;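 active = compounds whose dose-response curve shows a full or clear partial loss of cell viability, called from curve shape rather than a numeric limit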;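 note: potency is the fitted concentration of half-maximal effect; cells exposed to compound for 40 hours at 37 °C before reading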). The following applies: qHTS. The method in brief: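 HEK293 cells in complete medium were exposed to compound for 40 hr at 37 °C, then cellular ATP was read by CellTiter-Glo luminescence. Data were normalized to DMSO (basal) and 100 uM tamoxifen (100% inhibition), and AC50 came from Hill fits.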
A short description of experiment [6]: Cell Viability - HepG2 (AID 433; calls by dose curve;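 note: potency is the fitted concentration of half-maximal effect; potency for ATP loss meaning cytotoxicity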). The following applies: qHTS. The method in brief: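 HepG2 hepatocellular carcinoma cells (1500/well) were treated with compounds for 40 h at 37 °C in complete medium; intracellular ATP was read by CellTiter-Glo luminescence. Data were normalized to DMSO and 100 uM tamoxifen, and AC50 came from Hill fits.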
Experiment [7] is described as follows: Cell Viability - MRC5 (AID 434; calls by dose curve;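 note: potency is the fitted concentration of half-maximal effect; potency reflects cytotoxicity seen as loss of intracellular ATP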). The conditions noted are these: MRC5 lung fibroblast viability, qHTS. The method in brief: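 MRC5 normal human lung fibroblasts (1500/well) were treated with compounds for 40 hr at 37 °C in complete medium, and viable cells were measured as intracellular ATP by CellTiter-Glo luminescence. AC50 came from Hill fits, normalized to DMSO and 100 uM tamoxifen.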

The nature of experiment [8]: Cell Viability - SK-N-SH (AID 435; calls by dose curve;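 note: potency is the fitted concentration of half-maximal effect; compound exposure lasted 40 h at 37 °C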). The following applies: SK-N-SH neuroblastoma cell viability qHTS. Put shortly: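 SK-N-SH human neuroblastoma cells (1500/well) were exposed to compounds in complete medium for 40 h at 37 °C, and intracellular ATP was then measured by CellTiter-Glo luminescence. AC50 was taken from Hill fits, normalized to DMSO and 100 uM tamoxifen.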

A short description of experiment [9]: NFAT Signaling Pathway (AID 444).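 Note: carbachol stimulus at about its EC50 of 1 µM final; % is set by controls: 0 for no effect and ±100 for the full control effect.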 The following applies: Jurkat NFAT-bla M1, carbachol, beta-lactamase ratio, 5 h. The method in brief:
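Jurkat cells carrying an NFAT-driven β-lactamase reporter and co-transfected muscarinic M1 receptor were treated with compound plus carbachol (1 uM final, an EC50 level) for 5 h at 37 °C. CCF4 loading followed for 1 h at RT; 460/530 nm ratio gave %activity.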

Experiment [10] addresses Glucocorticoid receptor (Homo sapiens) (UniProt P04150). Description: GR-GFP Redistribution (AID 450;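 active = compounds whose dose series gives a full or clear partial fitted curve of increased nuclear translocation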; note: potency is the fitted concentration of half-maximal effect). The conditions noted are these: U2OS GR-GFP nuclear translocation, laser cytometry, 2 h.
For experiment [11], the target named is Mitogen-activated protein kinase 10 (Mus musculus) (UniProt Q61831). Briefly: JNK3 AlphaScreen Assay (AID 530).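 Note: kinase came from lysate of stimulated human HepG2 cells; signal reports phosphorylation of biotinylated GST-cJun 1-79 at Ser73 with 10 µM ATP; % is set by controls: 0 for no effect and ±100 for the full control effect.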 The method in brief: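 JNK3 came from HepG2 lysates pre-activated with IL-1beta and TNF-alpha and phosphorylated biotinylated GST-cJun (1-79) at 10 uM ATP, pH 7.6, room temperature. Compounds were titrated. AlphaScreen signal used anti-phospho-cJun (Ser73) antibody.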

Experiment [12] can be described thus: Cell Viability - NIH 3T3 (AID 541; active = well fitted curve in the direction sought with a large enough effect; an effect the other way counts as inactive or inconclusive; note: nearly all actives have a fitted effect of over 25% in size; note: potency is the fitted concentration of half-maximal effect;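 for activity change, negative = cytotoxicity: plate controls were DMSO alone for no effect and tamoxifen positive control for full effect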). The following applies: NIH 3T3 cell viability, qHTS; activity change, negative = cytotoxicity: at 92.2 µM (top of the series). The method in brief: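 NIH 3T3 mouse embryo fibroblasts (1000 cells/well) were plated in complete medium and treated with compound for 40 hr at 37 °C. Viability was read as intracellular ATP by CellTiter-Glo luminescence; AC50 values came from Hill-equation fits of concentration-response data.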

A short description of experiment [13]: Cell Viability - HUV-EC-C (AID 542; active = well fitted curve in the direction sought with a large enough effect; an effect the other way counts as inactive or inconclusive; note: % is set by controls: 0 for no effect and ±100 for the full control effect; nearly all actives have a fitted effect of over 35% in size). The method in brief:
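HUV-EC-C normal human vascular endothelial cells, 1000 cells/well, pre-incubated 5 hr at 37 °C, then exposed to compounds for 40 hr at 37 °C in complete medium. Viability measured as intracellular ATP by CellTiter-Glo luminescence; AC50 from Hill fits.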

A short description of experiment [14]: Cell Viability - H-4-II-E (AID 543; active = well fitted curve in the direction sought with a large enough effect; an effect the other way counts as inactive or inconclusive; note: % is set by controls: 0 for no effect and ±100 for the full control effect; nearly all actives have a fitted effect of over 35% in size). Put shortly: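 Rat hepatoma H-4-II-E cells (1500/well) were plated, incubated 5 hr at 37 °C, then exposed to compounds for 40 hr at 37 °C. Cellular ATP was read by CellTiter-Glo luminescence; AC50 came from Hill-equation fits of concentration-response data.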
A short description of experiment [15]: Cell Viability - SH-SY5Y (AID 544; active = well fitted curve in the direction sought with a large enough effect; an effect the other way counts as inactive or inconclusive;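 note: 0% = DMSO alone and -100% = 100 µM tamoxifen; nearly all actives have a fitted effect of over 55% in size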). The following applies: SH-SY5Y neuroblastoma cell viability; viability change, negative = cytotoxic: at 92.2 µM (top of the series). Put shortly:
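Human neuroblastoma SH-SY5Y cells (1500/well) in complete medium were exposed to compounds for 40 hr at 37 °C; intracellular ATP was then quantified by CellTiter-Glo luminescence after 20 min at room temperature. AC50 came from Hill-equation concentration-response fits.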

The nature of experiment [16]: Cell Viability - Renal Proximal Tubule (AID 545; active = well fitted curve in the direction sought with a large enough effect; an effect the other way counts as inactive or inconclusive;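 note: 0% = DMSO only and -100% = 100 µM tamoxifen; nearly all actives have a fitted effect of over 40% in size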). The method in brief:
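Primary rat renal proximal tubule cells (1000/well) were treated with compounds for 40 hr at 37 °C in complete medium. Intracellular ATP was measured by CellTiter-Glo luminescence, and AC50 values came from Hill-equation fits of concentration-response data.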

Experiment [17] in a line: Cell Viability - Mesenchymal (AID 546; active = well fitted curve in the direction sought with a large enough effect; an effect the other way counts as inactive or inconclusive;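 note: cells exposed to compound for 40 hours before reading; 0% = DMSO only and -100% = 100 µM tamoxifen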). The method in brief:
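Normal human renal glomerulus-derived kidney mesenchymal cells, 1000 per well in complete medium, were treated with compounds for 40 hr at 37 °C. Viability was read as intracellular ATP by CellTiter-Glo luminescence; AC50 values came from Hill-equation fits of qHTS concentration-response data.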

Experiment [18] deals with 3',5'-cyclic-AMP phosphodiesterase 4B (Homo sapiens) (UniProt Q07343). Description: qHTS Assay for Inhibitors of PDE-IV (AID 607; active = well fitted activation curve with a large enough effect in the main read-out, with a control signal flat, not every such curve was filed as active; note: % of control where 0% means no effect). Put shortly:
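HEK293 ACTOne cells with CNG channel (1000/well), endogenous PDE4; membrane potential dye, compounds up to 22.9 uM final. Fluorescence Ex 535/Em 590; RO 20-1724 (100 uM final) as reference.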

Experiment [19] in a line: Cellular Toxicity (caspase-3) HepG2 (AID 654; active = well fitted curve in the direction sought with a large enough effect; an effect the other way counts as inactive or inconclusive;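 note: cells exposed to compound for 16 hours before reading; 0% = DMSO alone and 100% = caspase signal from 100 µM tamoxifen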). Put shortly: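 HepG2 cells (1500/well) in complete medium were treated with compounds for 16 hr at 37 °C. Caspase-3/7 activity was then read as luminescence from peptide-aminoluciferin cleavage. AC50 came from Hill fits, normalized to DMSO and 100 uM tamoxifen.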
Experiment [20] is described as follows: Stat Signaling Pathway (AID 446).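 Note: ME-180 cervical cancer cells given 40 pM IL-6 alongside compound; SIE-controlled beta-lactamase reporter measured as 460/530 nm FRET emission ratio; % is set by controls: 0 for no effect and ±100 for the full control effect.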 The following applies: ME-180 SIE beta-lactamase reporter, IL-6 stimulated, 5 h; at 17.2 µM (top of the series) unless noted. Put shortly: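 ME-180 cells carrying a SIE-driven beta-lactamase reporter are stimulated with 40 pM IL-6 for 5 h at 37C in the presence of compound. The 460/530 nm FRET substrate ratio is read after 2.5 h at RT. Data are normalised to 300 pM IL-6 and to 125 nM JAK inhibitor controls.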

[21] abbreviates: at 17.2 µM (top of the series) unless noted.

3',5'-cyclic-AMP phosphodiesterase 4B (Homo sapiens), sequence (Q07343 whole entry, looked up): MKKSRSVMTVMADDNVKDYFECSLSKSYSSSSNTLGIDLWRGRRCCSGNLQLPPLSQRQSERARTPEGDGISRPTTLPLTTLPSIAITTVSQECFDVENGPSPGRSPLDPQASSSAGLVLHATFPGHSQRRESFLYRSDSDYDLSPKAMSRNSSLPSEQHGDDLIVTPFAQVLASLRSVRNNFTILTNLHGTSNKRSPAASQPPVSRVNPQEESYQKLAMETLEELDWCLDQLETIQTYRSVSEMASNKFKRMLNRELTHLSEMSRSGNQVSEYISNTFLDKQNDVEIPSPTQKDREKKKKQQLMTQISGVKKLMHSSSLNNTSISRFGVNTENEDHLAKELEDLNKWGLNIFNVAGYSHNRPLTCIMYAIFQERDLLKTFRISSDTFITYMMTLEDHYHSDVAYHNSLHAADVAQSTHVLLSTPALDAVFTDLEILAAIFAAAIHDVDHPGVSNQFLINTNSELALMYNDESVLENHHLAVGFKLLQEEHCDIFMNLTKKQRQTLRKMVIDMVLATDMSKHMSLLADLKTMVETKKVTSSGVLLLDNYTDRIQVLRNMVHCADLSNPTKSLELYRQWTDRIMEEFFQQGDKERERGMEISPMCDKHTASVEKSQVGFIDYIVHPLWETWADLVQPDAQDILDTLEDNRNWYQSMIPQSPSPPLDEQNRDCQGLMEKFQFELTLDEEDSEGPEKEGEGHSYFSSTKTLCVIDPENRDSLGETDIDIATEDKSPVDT
Glucocorticoid receptor (Homo sapiens), sequence (P04150 whole entry, looked up): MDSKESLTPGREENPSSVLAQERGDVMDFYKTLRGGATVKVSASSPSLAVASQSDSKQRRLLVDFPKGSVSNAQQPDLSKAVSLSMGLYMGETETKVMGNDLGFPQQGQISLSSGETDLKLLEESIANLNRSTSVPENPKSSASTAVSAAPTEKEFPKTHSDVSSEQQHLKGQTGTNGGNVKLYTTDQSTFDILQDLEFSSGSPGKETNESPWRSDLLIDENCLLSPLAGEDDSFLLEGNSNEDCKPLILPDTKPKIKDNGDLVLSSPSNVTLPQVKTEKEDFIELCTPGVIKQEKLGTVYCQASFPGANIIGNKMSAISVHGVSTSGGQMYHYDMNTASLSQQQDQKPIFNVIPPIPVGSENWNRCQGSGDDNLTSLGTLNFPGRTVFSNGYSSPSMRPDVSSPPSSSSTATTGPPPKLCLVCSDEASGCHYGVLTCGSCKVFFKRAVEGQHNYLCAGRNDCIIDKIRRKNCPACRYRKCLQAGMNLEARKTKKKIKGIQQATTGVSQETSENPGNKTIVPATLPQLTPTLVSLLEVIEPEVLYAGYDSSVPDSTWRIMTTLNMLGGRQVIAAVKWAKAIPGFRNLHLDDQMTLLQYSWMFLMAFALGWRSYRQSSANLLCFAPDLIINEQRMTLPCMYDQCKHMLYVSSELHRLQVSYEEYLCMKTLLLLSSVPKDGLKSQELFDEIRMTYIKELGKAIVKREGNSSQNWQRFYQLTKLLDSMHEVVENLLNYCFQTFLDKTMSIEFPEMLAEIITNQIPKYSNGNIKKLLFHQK
Cytochrome P450 1A2 (Homo sapiens), sequence (P05177 whole entry, looked up): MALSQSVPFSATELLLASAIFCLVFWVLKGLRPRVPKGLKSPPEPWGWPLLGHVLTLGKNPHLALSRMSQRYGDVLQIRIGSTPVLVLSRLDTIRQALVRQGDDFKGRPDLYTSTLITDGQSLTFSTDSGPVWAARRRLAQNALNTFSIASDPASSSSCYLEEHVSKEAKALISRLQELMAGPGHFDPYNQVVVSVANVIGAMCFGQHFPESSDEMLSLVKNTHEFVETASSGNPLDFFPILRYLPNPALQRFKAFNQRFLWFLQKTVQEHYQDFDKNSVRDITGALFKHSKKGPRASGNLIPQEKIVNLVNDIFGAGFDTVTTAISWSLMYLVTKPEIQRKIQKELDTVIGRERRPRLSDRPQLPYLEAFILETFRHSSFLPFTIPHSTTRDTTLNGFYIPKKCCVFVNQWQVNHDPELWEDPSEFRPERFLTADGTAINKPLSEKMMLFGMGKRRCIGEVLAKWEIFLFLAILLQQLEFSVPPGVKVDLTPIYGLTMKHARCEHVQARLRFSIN

With `CC1=NN(c2ccccc2)C(=O)C1`, the activity change, negative = inhibition in experiment [1] (setting [21]) is -7.19%; in experiment [9] (setting [21]), 9.94%. For the same compound, the Potency is 12.6 µM (active) in [2]; over 92 µM in experiment [3]; over 92 µM in experiment [4]; over 92 µM in [5]; over 92 µM in [6]; over 92 µM in experiment [7]. Further, the Potency in experiment [8] is over 92 µM; in experiment [10], > 46 µM and > 20.6 µM. Besides, the Potency entry in [11], in experiment [13], in experiment [14], in experiment [15], in experiment [16] and in experiment [17] was “inactive” in each case. The Potency result in experiment [19] was “inactive”. Further, the activity change, negative = cytotoxicity in [12] is -5.02%. Also, the outcome in experiment [18] was inactive.
In the case of `COC(=O)Nc1nc2ccc(Sc3ccccc3)cc2[nH]1`, the activity change, negative = inhibition in experiment [1] (setting [21]) is 1.3% and 6.61%; in experiment [9] (setting [21]), -6.14%. Further, the Potency in [2] is 0.794 µM (active); in [10] it was over 20.6 µM. Besides, the Potency entry in [11] is “inactive”. Further, the compound was classed as inactive in [18].
For the compound `Nc1ccc(S(=O)(=O)Nc2ccccn2)cc1`, the activity change, negative = inhibition in experiment [1] (setting [21]) is -6.81% and -4.21%; in experiment [9] (setting [21]), -3.78% and -28.1%. The Potency result in [2] and in experiment [11] was “inactive” throughout. In experiment [20], the activity, negative = inhibition is -7.68% and -0.177%. Moreover, the Potency in experiment [10] was over 20.6 µM. Besides, the compound was classed as inactive in [18].
Take `N[C@@H](Cc1ccc(O)c(O)c1)C(=O)O`: the activity change, negative = inhibition is -2.87% in experiment [1] (at 17.2 µM (top of the series)), -2.2% in [1] (at 38 µM (top of the series)), 1.41% in experiment [9] (at 17.2 µM (top of the series)) and 18.2% in experiment [9] (at 38 µM (top of the series)). Besides, the Potency entry in experiment [2] and in [11] was “inactive” in each case. Further, the activity, negative = inhibition in experiment [20] was 4.83%. The Potency in [10] is > 46 µM and > 20.6 µM. The compound was classed as inactive in [18].
For `COc1cc([C@@H]2c3cc4c(cc3[C@H](O)[C@H]3COC(=O)[C@H]23)OCO4)cc(OC)c1OC`, the activity change, negative = inhibition in experiment [1] (setting [21]) is 20.7%.
Consider `Cc1nnc(NS(=O)(=O)c2ccc(N)cc2)s1`, for which the activity change, negative = inhibition in experiment [1] (setting [21]) is 7.08% and 5.89%; in [9] (setting [21]), 16.1% and -9.52%. For the same compound, the Potency result in experiment [2], in experiment [11], in experiment [13], in experiment [14], in experiment [15] and in experiment [16] was “inactive” in each case. The Potency entry in [17] and in experiment [19] was “inactive” each time. Also, the Potency in experiment [3], in experiment [4], in experiment [5], in experiment [6], in experiment [7] and in experiment [8] was over 92 µM throughout. For the same compound, the activity change, negative = cytotoxicity in experiment [12] was -22.7%. Also, in experiment [18], the call was inactive.
Take `COc1ccc2cc3[n+](cc2c1OC)CCc1cc2c(cc1-3)OCO2`: the activity change, negative = inhibition in experiment [1] (setting [21]) was 10.1%. The Potency in experiment [2] was 5.01 µM (active); in [3], over 92 µM; in experiment [7] it was over 92 µM; in [8], over 92 µM; in experiment [10], over 20.6 µM; in experiment [12], 1 µM (active). Also, the Potency entry in [11], in experiment [13], in [14], in [15], in experiment [16] and in experiment [17] was “inactive” each time. Besides, in [19], the Potency entry was “inactive”. Moreover, in [18], the result was inactive.
Regarding `CCc1cc(C(N)=S)ccn1`, the activity change, negative = inhibition was -4.73% in experiment [1] (setting [21]) and 5.86% in experiment [9] (setting [21]). Moreover, the Potency in experiment [3], in experiment [4], in experiment [5], in experiment [6], in experiment [7] and in experiment [8] was over 92 µM in each case. For the same compound, the Potency in [10] was over 20.6 µM. Moreover, the Potency entry in [11], in [13], in [14], in [15], in experiment [16] and in experiment [17] was “inactive” throughout. In [19], the Potency entry was “inactive”. The activity change, negative = cytotoxicity in [12] is -7.33%. The compound was called inactive in experiment [18].
Take `Cc1cccc(Nc2ccncc2S(=O)(=O)NC(=O)NC(C)C)c1`: the activity change, negative = inhibition in experiment [1] (setting [21]) is -9.3%; in [9] (setting [21]) it was -2.46%. The Potency result in [2] and in experiment [11] was “inactive” each time. The Potency in [10] was over 20.6 µM.
For `CCOC(=O)c1ccc(OC(=O)CCCCCN=C(N)N)cc1`, the activity change, negative = inhibition in experiment [1] (setting [21]) is 1.04%. Moreover, the Potency in [2] is 12.6 µM (active) and 15.8 µM (active). The Potency result in [11] is “inactive”. The compound was classed as inactive in experiment [18].
In the case of `NS(=O)(=O)c1cc2c(cc1Cl)NC(C(Cl)Cl)NS2(=O)=O` (centres undefined), the activity change, negative = inhibition in experiment [1] (setting [21]) was 12.3%.
Regarding `CNNCc1ccc(C(=O)NC(C)C)cc1`, the activity change, negative = inhibition is -1.4% in experiment [1] (setting [21]) and -25.9% in experiment [9] (setting [21]). Also, the Potency was 1.58 µM (active) in [2] and over 20.6 µM in experiment [10]. The Potency result in experiment [11] is “inactive”. The compound was called inactive in [18].
